Data published in PubChem BioAssay AID1719 (National Center for Advancing Translational Sciences (NCATS), 2009).
The list shows a part of the results. Results filed as inconclusive are left out. The source made the active and inactive calls.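 Rule for the calls: active = compounds whose electron micrographs showed tau fibrils broken into shorter filaments or fragments, graded high on fibril breakup; inconclusive = micrographs gave an unclear fibril picture; inactive = the rest.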

Molecular target: Microtubule-associated protein tau (Homo sapiens) (UniProt P10636)
Sequence (P10636 561-689 P618L limits assumed): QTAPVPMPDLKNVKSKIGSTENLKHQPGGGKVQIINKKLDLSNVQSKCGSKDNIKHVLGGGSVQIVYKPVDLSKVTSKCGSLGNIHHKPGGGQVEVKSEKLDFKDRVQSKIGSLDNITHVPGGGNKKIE
Experiment: Transmission Electron Microscopy Assay for Inhibitors of Tau Fibrillization
Settings: recombinant tau K18 P301L (four-repeat tau fragment) fibrillization, TEM grading; hits give high values
Description: NIH Molecular Libraries Probe Production Network [MLPCN] NIH Chemical Genomics Center [NCGC] MLPCN Grant: X01 MH083262-01 Assay Provider: Carlo Ballatore, University of Pennsylvania NCGC Assay Overview: The microtubule-associated protein tau is an abundant protein in the axons of neurons that stabilizes microtubules. With its ability to modulate microtubule dynamics, tau contributes directly or indirectly, to key structural and regulatory cellular functions. Particularly important is the influence tau exerts on axonal transport, which allows signaling molecules, trophic factors and other essential cellular constituents to travel along the axons. Under pathological conditions, tau becomes sequestered into insoluble aggregates called neurofibrillary tangles. This phenomenon is believed to have pathological consequences by promoting axonal transport deficits that ultimately lead to synaptic dysfunction and neuronal loss. The ability of compounds to block tau fibrillization was visualized using transmission electron microscopy (TEM). Samples from the tau ThT confirmation assay treated with 100 uM compound (AID 1558) were centrifuged and imaged using TEM. […]

Structure (SMILES) | fibril grade (0 = clumped fibrils, 4 = only tiny pieces)
CCN(CC)c1ccc2oc(=O)c(C)nc2c1 | 4 (active)
